The results in this text go back to the OligoGym collection.
Further: reference of the scale not given here.

The first assay deals with NEFH. In words: pooled miR-30 sensor sort-seq; sequence = guide strand. The note with it: shRNA.
The sequence TTGGCTTCTTCCTTCACTGGGG returned a sensor-assay potency score (higher = more potent) of 0.0706. As for TTTGGGTTTAGCGTCTTCCTTC, the sensor-assay potency score (higher = more potent) was -0.21. Still for that read-out and setting: as for TACCTCTGTCTTTTCTTTGGGT, the figure is 0.0672; as for TATCTCTATATCCAGAGCCATC, -1.97.

Another assay concerns the target NEIL1. The description is as above. The note with it: shRNA.
On to TATCTTCTGGCTCAGGGTCAGC, for which the sensor-assay potency score (higher = more potent) was -1.69.

For the sequence TGAACTGCTGGTACTCCTGCAA, the sensor-assay potency score (higher = more potent) is -0.0198.

The sequence TTGCAGTCCTCTTAGGAAGGTC came in with a sensor-assay potency score (higher = more potent) of -0.51.

The sequence TGAGTGACATAGCTCCAGCAGG came in with a sensor-assay potency score (higher = more potent) of -1.15.

With TACTCCTGCAAGACACAGGGCC, the sensor-assay potency score (higher = more potent) is -0.384. Regarding TTTCGTAGCACACTCTCCCTGA, the sensor-assay potency score (higher = more potent) worked out at 0.529.

In the case of TTCTTTTTGCGGGACTTGCGCC, the sensor-assay potency score (higher = more potent) was -1.12.

As to TCTTAGGAAGGTCTCTCTTTGC, the sensor-assay potency score (higher = more potent) was -1.22. Take ATGTCAGCCTTGACCTTCCGGG: the sensor-assay potency score (higher = more potent) is -0.984. With TGGGATGTCAGCCTTGACCTTC, the sensor-assay potency score (higher = more potent) was -1.09. Still for that read-out and setting: then TCTGTCCTCAGGACTCAGCTGT, with -0.0425; and TTGGTCCTTATCTTCTGGCTCA, with -0.526.

A further assay deals with NEK11. The assay is described as above. The note with it: shRNA.
TTAGAAGTCGAGAAACTCCAAA: the sensor-assay potency score (higher = more potent) was -0.797. The same measure, in the same setting: as for TAAGTCTCGATGAAGTATCCTC, the figure is -0.275; as for TATATGAGCAGCCTCCTTCTGA, -0.668; as for TTTGTGTCTAGAGAAGTGCAAC, -1.07. As to TACATCAACACTCAGCTGCTGA, the sensor-assay potency score (higher = more potent) is -0.0516. Still for that read-out and setting: then TTTTCTGTACTTCTGACAGTGC, with -0.562. Same read-out and setting: then TTCCTGAATTTTATCGTCCAGA, with -0.793. Same read-out and setting: then TTAGGTTCTGTAGCTGCTCATC, with -0.837; and TTCGCTAGCATTCTGATGCCTT, with 0.204; and ATGGAGTACATCAACACTCAGC, with -1.37. Consider TTTTGTTGAAGCACGTATCTTC, for which the sensor-assay potency score (higher = more potent) worked out at 0.706.

TTCTCTGGTCTTTCTAACGCTA: the sensor-assay potency score (higher = more potent) is -0.53.

A further assay addresses NEK7. The description is as above. The note with it: shRNA.
Take TCTATCTTCTTACACAGTGAGT: the sensor-assay potency score (higher = more potent) is -1.04. On the same count and under the same terms, as for TATATCTCTATGCATGACTCTT, the figure is -0.469. TTAAAATGCTTGATCATTCTGG displayed a sensor-assay potency score (higher = more potent) of 0.745. In turn, TAGTTCATTATCTTCAATGAAT yielded a sensor-assay potency score (higher = more potent) of -1.2. Take TAGGTCGCCAGCATCTGCTAGT: the sensor-assay potency score (higher = more potent) is -0.288. Sequence TTGAGCTGAAAAACCGGCCAAG came in with a sensor-assay potency score (higher = more potent) of -1.05. As for TAAACATAGGTGACGTCTGGTC, the sensor-assay potency score (higher = more potent) was -1.09.

Sequence TTTTCATGTATTCTCTCTGGAG yielded a sensor-assay potency score (higher = more potent) of -0.779. With TAATGAACACATTAGCTGGTTT, the sensor-assay potency score (higher = more potent) is -0.362. With TTAGCTGGTTTTATATCTCTAT, the sensor-assay potency score (higher = more potent) is -0.684. On the same count and under the same terms, as for TCTCATATAGTAGACAGCCAAG, the figure is -1.88; as for TAAACTTCACTAAATTGTCCGC, -0.329.
